Common to all, as to experiment: DAPPL (digital affinity profiling via proximity ligation, sequencing); 10 mM Tris-HCl pH 7.5, 50 mM NaCl, 1 mM DTT, 4% glycerol, room temperature, 30 min; GST-TFs on glutathione beads, 16-mer random dsDNA library, 0.1% formaldehyde crosslink after washing; high values mean tight binding
What all share (details): protein: recombinant; tags: N-terminal GST; dsDNA, one strand shown

One experiment deals with T1, FEV (Homo sapiens, UniProt Q99581 1-238).
T1 sequence: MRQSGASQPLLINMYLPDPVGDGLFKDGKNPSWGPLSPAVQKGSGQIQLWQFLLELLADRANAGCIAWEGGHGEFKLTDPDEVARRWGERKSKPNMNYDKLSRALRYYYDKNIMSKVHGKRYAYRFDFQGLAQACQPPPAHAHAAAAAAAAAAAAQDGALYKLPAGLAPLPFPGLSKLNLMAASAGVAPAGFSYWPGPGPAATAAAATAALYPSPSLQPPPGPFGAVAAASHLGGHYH
The procedure, abridged: (§1)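 Binding signal is given per hexamer as its read frequency for a factor divided by its frequency in the tag-only sample. GST-fused human transcription factors were expressed in yeast, captured on glutathione beads, barcoded with DNA and pooled with that sample, then incubated with 200 nmole of a 16-mer random double-stranded DNA library in Tris/NaCl/DTT/glycerol buffer for 30 min at room temperature. The pools were then washed, crosslinked, proximity-ligated, amplified by PCR and sequenced on an Illumina NextSeq500.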

In a further experiment the target is T2, SPIC (Homo sapiens, UniProt Q8N5J4 1-248).
T2 sequence: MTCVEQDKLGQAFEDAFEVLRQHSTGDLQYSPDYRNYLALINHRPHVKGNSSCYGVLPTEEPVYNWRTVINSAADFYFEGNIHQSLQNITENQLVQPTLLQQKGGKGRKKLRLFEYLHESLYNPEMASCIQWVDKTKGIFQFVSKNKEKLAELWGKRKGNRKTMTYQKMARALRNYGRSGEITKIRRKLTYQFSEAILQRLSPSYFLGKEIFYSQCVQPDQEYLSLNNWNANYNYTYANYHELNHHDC
Put shortly:
as §1

In a further experiment the target is T3, ERF (Homo sapiens, UniProt P50548 1-548).
T3 sequence: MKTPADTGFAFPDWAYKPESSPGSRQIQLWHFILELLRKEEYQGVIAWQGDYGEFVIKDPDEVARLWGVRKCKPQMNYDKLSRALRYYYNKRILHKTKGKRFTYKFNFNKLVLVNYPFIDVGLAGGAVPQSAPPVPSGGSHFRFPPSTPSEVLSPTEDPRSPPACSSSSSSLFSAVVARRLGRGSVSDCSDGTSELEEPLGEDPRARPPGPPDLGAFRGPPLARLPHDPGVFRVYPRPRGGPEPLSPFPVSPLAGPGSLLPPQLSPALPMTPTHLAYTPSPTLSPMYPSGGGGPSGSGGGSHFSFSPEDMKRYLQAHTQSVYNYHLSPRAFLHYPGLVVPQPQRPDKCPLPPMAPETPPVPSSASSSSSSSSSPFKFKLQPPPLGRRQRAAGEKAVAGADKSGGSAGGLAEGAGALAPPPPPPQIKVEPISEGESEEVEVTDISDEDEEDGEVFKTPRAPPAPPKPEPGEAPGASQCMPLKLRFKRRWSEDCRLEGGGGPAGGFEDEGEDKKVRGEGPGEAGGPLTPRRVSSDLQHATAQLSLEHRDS
The procedure, abridged:
as §1

In the next experiment the target is T4, ETV3L (Homo sapiens, UniProt Q6ZN32 1-361).
T4 sequence: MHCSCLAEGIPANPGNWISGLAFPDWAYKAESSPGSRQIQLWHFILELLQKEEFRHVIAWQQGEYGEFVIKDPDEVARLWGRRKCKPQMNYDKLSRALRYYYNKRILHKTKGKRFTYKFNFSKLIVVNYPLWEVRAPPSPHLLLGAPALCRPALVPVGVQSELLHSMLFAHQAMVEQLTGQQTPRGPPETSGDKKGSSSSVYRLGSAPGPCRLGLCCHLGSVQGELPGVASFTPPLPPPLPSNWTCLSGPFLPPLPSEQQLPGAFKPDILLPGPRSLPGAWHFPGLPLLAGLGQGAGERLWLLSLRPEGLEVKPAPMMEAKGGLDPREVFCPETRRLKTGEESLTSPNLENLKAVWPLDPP
Put shortly:
as §1

For a further experiment, the target named is T5, SPDEF (Homo sapiens, UniProt O95238 1-335).
T5 sequence: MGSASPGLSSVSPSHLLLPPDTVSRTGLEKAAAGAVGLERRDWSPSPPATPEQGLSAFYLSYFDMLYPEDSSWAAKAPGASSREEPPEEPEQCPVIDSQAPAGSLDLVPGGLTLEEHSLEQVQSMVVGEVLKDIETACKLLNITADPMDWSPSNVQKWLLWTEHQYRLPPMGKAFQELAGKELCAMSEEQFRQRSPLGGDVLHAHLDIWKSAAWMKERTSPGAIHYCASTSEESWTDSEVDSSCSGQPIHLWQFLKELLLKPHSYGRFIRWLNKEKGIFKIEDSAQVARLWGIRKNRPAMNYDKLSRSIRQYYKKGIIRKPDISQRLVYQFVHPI
Put shortly: as §1

A further experiment deals with T6, ETV7 (Homo sapiens, UniProt Q9Y603 1-341).
T6 sequence: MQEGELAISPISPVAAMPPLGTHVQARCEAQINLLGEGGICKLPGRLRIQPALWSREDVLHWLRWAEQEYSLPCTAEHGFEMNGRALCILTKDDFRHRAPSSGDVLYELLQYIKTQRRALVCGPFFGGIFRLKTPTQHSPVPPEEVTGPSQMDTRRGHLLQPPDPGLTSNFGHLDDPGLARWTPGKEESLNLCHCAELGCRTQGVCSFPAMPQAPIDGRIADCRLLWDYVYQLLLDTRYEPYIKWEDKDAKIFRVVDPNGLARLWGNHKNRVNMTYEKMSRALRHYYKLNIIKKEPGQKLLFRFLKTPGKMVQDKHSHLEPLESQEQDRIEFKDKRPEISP
Put shortly:
as §1

The target in another experiment is T7, ETV3 (Homo sapiens, UniProt P41162-2 1-143).
T7 sequence: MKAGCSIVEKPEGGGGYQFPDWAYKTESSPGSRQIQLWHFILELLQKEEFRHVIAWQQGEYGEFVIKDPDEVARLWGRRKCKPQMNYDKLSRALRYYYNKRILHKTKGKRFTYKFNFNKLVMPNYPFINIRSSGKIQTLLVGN
The procedure, abridged:
as §1

The target in another experiment is ETV6 (Homo sapiens, UniProt P41212 1-452). The procedure, abridged:
as §1

For a further experiment, the target named is SPI1 (Homo sapiens, UniProt P17947 1-270). Put shortly: as §1
The next experiment concerns the target T8, ELK3 (Homo sapiens, UniProt P41970 1-407).
T8 sequence: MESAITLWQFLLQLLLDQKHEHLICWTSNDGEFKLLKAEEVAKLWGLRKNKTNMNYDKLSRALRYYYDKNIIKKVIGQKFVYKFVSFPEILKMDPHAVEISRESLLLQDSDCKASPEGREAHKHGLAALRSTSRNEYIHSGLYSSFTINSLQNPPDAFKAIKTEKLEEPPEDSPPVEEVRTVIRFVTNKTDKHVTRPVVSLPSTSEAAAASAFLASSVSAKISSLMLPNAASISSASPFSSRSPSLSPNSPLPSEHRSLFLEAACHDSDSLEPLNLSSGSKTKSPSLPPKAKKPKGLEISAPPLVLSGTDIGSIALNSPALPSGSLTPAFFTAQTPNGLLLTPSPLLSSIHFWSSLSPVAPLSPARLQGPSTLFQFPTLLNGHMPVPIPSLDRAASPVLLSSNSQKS
The procedure, abridged: as §1

A further experiment deals with T9, ELF3 (Homo sapiens, UniProt P78545 1-371).
T9 sequence: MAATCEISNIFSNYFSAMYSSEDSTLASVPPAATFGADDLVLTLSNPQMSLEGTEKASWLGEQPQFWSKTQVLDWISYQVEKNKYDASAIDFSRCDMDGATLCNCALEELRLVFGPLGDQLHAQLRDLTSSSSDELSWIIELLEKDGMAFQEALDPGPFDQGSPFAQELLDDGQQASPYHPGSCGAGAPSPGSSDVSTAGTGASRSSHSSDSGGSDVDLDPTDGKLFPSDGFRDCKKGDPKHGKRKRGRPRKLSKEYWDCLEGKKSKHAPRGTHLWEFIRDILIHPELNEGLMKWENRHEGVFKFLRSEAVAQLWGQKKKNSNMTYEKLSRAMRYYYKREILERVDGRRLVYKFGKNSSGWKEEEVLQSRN
Put shortly: as §1

Another experiment has as its target T10, ELK1 (Homo sapiens, UniProt P19419 1-428).
T10 sequence: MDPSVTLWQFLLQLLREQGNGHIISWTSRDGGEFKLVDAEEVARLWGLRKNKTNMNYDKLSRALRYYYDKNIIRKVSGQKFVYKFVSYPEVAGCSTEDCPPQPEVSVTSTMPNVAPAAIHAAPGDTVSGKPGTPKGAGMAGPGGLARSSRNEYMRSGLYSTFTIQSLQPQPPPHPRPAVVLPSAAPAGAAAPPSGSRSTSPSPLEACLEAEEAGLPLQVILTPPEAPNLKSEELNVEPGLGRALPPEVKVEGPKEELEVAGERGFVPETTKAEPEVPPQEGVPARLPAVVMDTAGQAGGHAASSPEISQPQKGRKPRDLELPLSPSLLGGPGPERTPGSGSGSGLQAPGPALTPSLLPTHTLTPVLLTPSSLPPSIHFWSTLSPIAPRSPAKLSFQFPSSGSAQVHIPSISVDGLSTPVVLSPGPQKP
Put shortly: as §1

For the next experiment, the target named is T11, GABPA (Homo sapiens, UniProt Q06546 1-454).
T11 sequence: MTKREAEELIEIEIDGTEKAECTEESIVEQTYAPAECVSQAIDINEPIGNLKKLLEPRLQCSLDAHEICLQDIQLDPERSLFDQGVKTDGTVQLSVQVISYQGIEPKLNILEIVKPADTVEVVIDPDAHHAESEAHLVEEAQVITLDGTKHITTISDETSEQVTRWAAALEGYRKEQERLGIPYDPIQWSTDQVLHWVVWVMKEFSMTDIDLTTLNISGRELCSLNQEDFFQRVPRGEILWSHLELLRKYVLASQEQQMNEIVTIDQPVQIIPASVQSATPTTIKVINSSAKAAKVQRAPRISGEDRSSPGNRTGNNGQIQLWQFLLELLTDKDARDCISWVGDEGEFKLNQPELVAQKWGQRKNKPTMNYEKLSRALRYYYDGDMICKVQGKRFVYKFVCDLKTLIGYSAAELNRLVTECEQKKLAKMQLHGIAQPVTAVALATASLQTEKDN
The procedure, abridged:
as §1

The next experiment addresses ELF1 (Homo sapiens, UniProt P32519 1-619). Put shortly:
as §1

Another experiment has as its target T12, EHF (Homo sapiens, UniProt Q9NZC4 1-300).
T12 sequence: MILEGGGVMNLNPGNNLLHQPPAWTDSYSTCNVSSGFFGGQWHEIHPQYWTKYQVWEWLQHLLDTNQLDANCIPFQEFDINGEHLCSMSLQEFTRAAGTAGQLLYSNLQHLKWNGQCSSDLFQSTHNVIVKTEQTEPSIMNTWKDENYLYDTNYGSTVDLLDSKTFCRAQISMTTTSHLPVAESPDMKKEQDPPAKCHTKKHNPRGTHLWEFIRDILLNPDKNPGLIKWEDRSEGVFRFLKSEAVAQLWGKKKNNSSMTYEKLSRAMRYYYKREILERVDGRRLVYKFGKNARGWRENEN
The procedure, abridged:
as §1

The target of the next experiment is T13, ETS2 (Homo sapiens, UniProt P15036 1-469).
T13 sequence: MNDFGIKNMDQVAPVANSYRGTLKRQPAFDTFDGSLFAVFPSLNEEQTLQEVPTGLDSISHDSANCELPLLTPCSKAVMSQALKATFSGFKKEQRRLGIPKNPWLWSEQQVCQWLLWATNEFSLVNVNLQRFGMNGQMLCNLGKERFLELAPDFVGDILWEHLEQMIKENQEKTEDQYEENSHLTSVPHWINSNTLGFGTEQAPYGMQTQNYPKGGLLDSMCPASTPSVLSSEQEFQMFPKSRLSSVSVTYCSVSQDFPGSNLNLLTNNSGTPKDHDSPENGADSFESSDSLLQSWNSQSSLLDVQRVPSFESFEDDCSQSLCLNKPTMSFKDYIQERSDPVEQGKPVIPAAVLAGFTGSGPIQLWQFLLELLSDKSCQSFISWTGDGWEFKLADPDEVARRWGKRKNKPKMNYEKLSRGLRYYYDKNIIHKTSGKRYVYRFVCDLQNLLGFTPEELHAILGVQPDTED
Put shortly: as §1

Chain of ELF1 (P32519 whole entry): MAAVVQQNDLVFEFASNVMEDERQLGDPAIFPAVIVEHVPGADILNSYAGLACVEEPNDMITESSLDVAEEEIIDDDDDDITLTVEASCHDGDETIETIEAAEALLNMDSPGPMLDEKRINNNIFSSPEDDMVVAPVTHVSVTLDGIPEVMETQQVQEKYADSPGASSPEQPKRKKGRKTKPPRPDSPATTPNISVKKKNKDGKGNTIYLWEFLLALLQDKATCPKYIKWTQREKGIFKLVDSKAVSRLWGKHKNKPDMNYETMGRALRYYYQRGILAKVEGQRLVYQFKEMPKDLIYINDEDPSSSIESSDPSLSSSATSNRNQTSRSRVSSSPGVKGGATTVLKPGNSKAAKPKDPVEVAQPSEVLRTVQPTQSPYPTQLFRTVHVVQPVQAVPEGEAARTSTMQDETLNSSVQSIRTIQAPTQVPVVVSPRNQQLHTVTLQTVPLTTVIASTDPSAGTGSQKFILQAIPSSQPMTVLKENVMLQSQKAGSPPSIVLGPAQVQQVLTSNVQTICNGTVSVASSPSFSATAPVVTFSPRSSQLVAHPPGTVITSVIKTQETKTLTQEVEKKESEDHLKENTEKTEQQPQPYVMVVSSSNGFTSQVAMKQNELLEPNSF
Chain of ETV6 (P41212 whole entry): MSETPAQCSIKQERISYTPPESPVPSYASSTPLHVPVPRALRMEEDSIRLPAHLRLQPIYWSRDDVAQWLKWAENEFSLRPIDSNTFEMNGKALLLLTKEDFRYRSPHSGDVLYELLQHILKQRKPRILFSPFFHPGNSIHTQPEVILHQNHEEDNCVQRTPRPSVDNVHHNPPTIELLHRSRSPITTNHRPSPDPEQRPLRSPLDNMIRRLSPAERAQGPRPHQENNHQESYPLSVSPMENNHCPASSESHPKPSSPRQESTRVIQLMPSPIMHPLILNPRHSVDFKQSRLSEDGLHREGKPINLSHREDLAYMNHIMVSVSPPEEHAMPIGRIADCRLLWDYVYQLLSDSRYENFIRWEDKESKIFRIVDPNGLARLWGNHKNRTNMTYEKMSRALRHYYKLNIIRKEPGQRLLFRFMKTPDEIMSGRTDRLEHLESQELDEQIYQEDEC

In the case of GCGACA, the binding signal is 1.02 fold enrichment (6-mer frequency, TF over GST control) with FEV; 1.03 fold enrichment (6-mer frequency, TF over GST control) with SPIC; 1.04 fold enrichment (6-mer frequency, TF over GST control) with ERF; 1.04 fold enrichment (6-mer frequency, TF over GST control) in the experiment with ETV3L; 1 fold enrichment (6-mer frequency, TF over GST control) with SPDEF; 1.05 fold enrichment (6-mer frequency, TF over GST control) with ETV7. In addition, the binding signal with ETV3 is 1.01 fold enrichment (6-mer frequency, TF over GST control); with ETV6, 1.04 fold enrichment (6-mer frequency, TF over GST control).
As for GTGGTT, the binding signal in the experiment with SPI1 was 1.02 fold enrichment (6-mer frequency, TF over GST control); with ELK3 it was 1.01 fold enrichment (6-mer frequency, TF over GST control); with SPIC it was 1.01 fold enrichment (6-mer frequency, TF over GST control); in the experiment with ELF3 it was 1.1 fold enrichment (6-mer frequency, TF over GST control).
Regarding GACATG, the binding signal is 1.01 fold enrichment (6-mer frequency, TF over GST control) with ELK1; 1.1 fold enrichment (6-mer frequency, TF over GST control) in the experiment with SPIC; 1.03 fold enrichment (6-mer frequency, TF over GST control) with ETV7.
Take CAGCAC: the binding signal with GABPA was 1.03 fold enrichment (6-mer frequency, TF over GST control); in the experiment with ELF1, 1.02 fold enrichment (6-mer frequency, TF over GST control); with EHF, 1 fold enrichment (6-mer frequency, TF over GST control); with SPIC, 1.11 fold enrichment (6-mer frequency, TF over GST control); in the experiment with ELF3, 1.02 fold enrichment (6-mer frequency, TF over GST control); in the experiment with ERF, 1.04 fold enrichment (6-mer frequency, TF over GST control). Besides, the binding signal with ETS2 is 1 fold enrichment (6-mer frequency, TF over GST control).

The values above are taken from PMC7862700, “An all-to-all approach to the identification of sequence-specific readers for epigenetic DNA modifications on cytosine”.
